# Data published in the supplement of paper PMC8728848.
# The full list was thinned out, with the strongest signals kept by preference.
# Tests used:
# Assay in all cases: glycan array binding signal (z-score within array); higher = stronger binding
# Conditions in all cases: glycan notation: IUPAC condensed, linker removed
# Fuc(a1-2)Gal = biological target: Fuc(a1-2)Gal
# Summary of the method: (§1)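 The binding signal is a Z-score computed within each array and averaged over linkers. Arrays of the same protein sequence at different concentrations or buffers were also averaged together. Data originate from 3228 arrays in the Consortium for Functional Glycomics database, kept only where the protein sequence was available.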
# [1] = biological target: Fuc(a1-2)Gal(b1-3)GalNAc(a1-3)[Fuc(a1-2)]Gal(b1-4)Glc
# Summary of the method: as §1
# [2] = biological target: Fuc(a1-2)[Gal(a1-3)]Gal(b1-4)GlcNAc(b1-3)[Fuc(a1-2)[Gal(a1-3)]Gal(b1-4)GlcNAc(b1-6)]GalNAc
# Summary of the method: as §1
# [3] = biological target: Fuc(a1-2)[Gal(a1-3)]Gal(b1-4)[Fuc(a1-3)]GlcNAc(b1-3)GalNAc
# Summary of the method: as §1
# [4] = biological target: Fuc(a1-2)[GalNAc(a1-3)]Gal(b1-3)GlcNAc(b1-6)GalNAc
# Summary of the method: as §1
# [5] = biological target: Fuc(a1-2)[GalNAc(a1-3)]Gal(b1-4)GlcNAc(b1-3)Gal(b1-4)GlcNAc(b1-3)Gal(b1-4)GlcNAc
# Summary of the method: as §1
# [6] = biological target: Fuc(a1-3)[Gal(b1-4)]GlcNAc(b1-6)GalNAc
# Summary of the method: as §1
# [7] = biological target: Fuc(a1-3)[GalNAc(b1-4)]GlcNAc6S
# Summary of the method: as §1
# Gal(a1-4)Gal(b1-4)Glc = biological target: Gal(a1-4)Gal(b1-4)Glc
# Summary of the method: as §1
# Gal(b1-3)Gal(b1-4)GlcNAc = biological target: Gal(b1-3)Gal(b1-4)GlcNAc
# Summary of the method: as §1
# [8] = biological target: Gal(b1-3)GlcNAc(b1-3)Gal(b1-4)GlcNAc(b1-2)[Gal(b1-3)GlcNAc(b1-3)Gal(b1-4)GlcNAc(b1-6)]Man(a1-6)[Gal(b1-3)GlcNAc(b1-3)Gal(b1-4)GlcNAc(b1-2)Man(a1-3)]Man(b1-4)GlcNAc(b1-4)[Fuc(a1-6)]GlcNAc
# Summary of the method: as §1
# [9] = biological target: Gal(b1-3)GlcNAc(b1-3)Gal(b1-4)GlcNAc(b1-3)Gal(b1-4)GlcNAc(b1-2)[Gal(b1-3)GlcNAc(b1-3)Gal(b1-4)GlcNAc(b1-3)Gal(b1-4)GlcNAc(b1-6)]Man(a1-6)[Gal(b1-3)GlcNAc(b1-3)Gal(b1-4)GlcNAc(b1-3)Gal(b1-4)GlcNAc(b1-2)Man(a1-3)]Man(b1-4)GlcNAc(b1-4)[Fuc(a1-6)]GlcNAc
# Summary of the method: as §1
# [10] = biological target: Gal(b1-4)GlcNAc(b1-2)Man(a1-3)[Gal(b1-4)GlcNAc(b1-2)Man(a1-6)]Man(b1-4)GlcNAc(b1-4)GlcNAc
# Summary of the method: as §1
# [11] = biological target: Gal(b1-4)GlcNAc(b1-2)[Gal(b1-4)GlcNAc(b1-4)]Man(a1-3)[Gal(b1-4)GlcNAc(b1-2)Man(a1-6)]Man(b1-4)GlcNAc(b1-4)GlcNAc
# Summary of the method: as §1
# [12] = biological target: Gal(b1-4)GlcNAc(b1-3)Gal(b1-4)GlcNAc(b1-2)[Gal(b1-4)GlcNAc(b1-3)Gal(b1-4)GlcNAc(b1-6)]Man(a1-6)[Gal(b1-4)GlcNAc(b1-3)Gal(b1-4)GlcNAc(b1-2)Man(a1-3)]Man(b1-4)GlcNAc(b1-4)[Fuc(a1-6)]GlcNAc
# Summary of the method: as §1
# [13] = biological target: Gal(b1-4)GlcNAc(b1-3)Gal(b1-4)GlcNAc(b1-3)Gal(b1-4)GlcNAc(b1-2)[Gal(b1-4)GlcNAc(b1-3)Gal(b1-4)GlcNAc(b1-3)Gal(b1-4)GlcNAc(b1-6)]Man(a1-6)[Gal(b1-4)GlcNAc(b1-3)Gal(b1-4)GlcNAc(b1-3)Gal(b1-4)GlcNAc(b1-2)Man(a1-3)]Man(b1-4)GlcNAc(b1-4)[Fuc(a1-6)]GlcNAc
# Summary of the method: as §1
# [14] = biological target: Gal(b1-4)GlcNAc(b1-3)Gal(b1-4)GlcNAc(b1-3)Gal(b1-4)GlcNAc(b1-3)Gal(b1-4)GlcNAc(b1-2)Man(a1-3)[Gal(b1-4)GlcNAc(b1-3)Gal(b1-4)GlcNAc(b1-3)Gal(b1-4)GlcNAc(b1-3)Gal(b1-4)GlcNAc(b1-2)Man(a1-6)]Man(b1-4)GlcNAc(b1-4)GlcNAc
# Summary of the method: as §1
# [15] = biological target: Gal(b1-4)GlcNAc(b1-3)Gal(b1-4)GlcNAc(b1-3)Gal(b1-4)GlcNAc(b1-3)Gal(b1-4)GlcNAc(b1-2)Man(a1-3)[Gal(b1-4)GlcNAc(b1-3)Gal(b1-4)GlcNAc(b1-3)Gal(b1-4)GlcNAc(b1-3)Gal(b1-4)GlcNAc(b1-2)Man(a1-6)]Man(b1-4)GlcNAc(b1-4)[Fuc(a1-6)]GlcNAc
# Summary of the method: as §1
# [16] = biological target: Gal(b1-4)GlcNAc(b1-3)Gal(b1-4)GlcNAc(b1-3)Gal(b1-4)GlcNAc(b1-3)Gal(b1-4)GlcNAc(b1-2)[Gal(b1-4)GlcNAc(b1-3)Gal(b1-4)GlcNAc(b1-3)Gal(b1-4)GlcNAc(b1-3)Gal(b1-4)GlcNAc(b1-6)]Man(a1-6)[Gal(b1-4)GlcNAc(b1-3)Gal(b1-4)GlcNAc(b1-3)Gal(b1-4)GlcNAc(b1-3)Gal(b1-4)GlcNAc(b1-2)Man(a1-3)]Man(b1-4)GlcNAc(b1-4)[Fuc(a1-6)]GlcNAc
# Summary of the method: as §1
# [17] = biological target: Gal(b1-4)GlcNAc(b1-3)Gal(b1-4)GlcNAc(b1-3)Gal(b1-4)GlcNAc(b1-3)Gal(b1-4)GlcNAc(b1-3)Gal(b1-4)GlcNAc(b1-2)Man(a1-3)[Gal(b1-4)GlcNAc(b1-3)Gal(b1-4)GlcNAc(b1-3)Gal(b1-4)GlcNAc(b1-3)Gal(b1-4)GlcNAc(b1-3)Gal(b1-4)GlcNAc(b1-2)Man(a1-6)]Man(b1-4)GlcNAc(b1-4)GlcNAc
# Summary of the method: as §1
# [18] = biological target: Gal(b1-4)GlcNAc(b1-3)Gal(b1-4)GlcNAc(b1-3)Gal(b1-4)GlcNAc(b1-3)Gal(b1-4)GlcNAc(b1-3)Gal(b1-4)GlcNAc(b1-2)Man(a1-3)[Gal(b1-4)GlcNAc(b1-3)Gal(b1-4)GlcNAc(b1-3)Gal(b1-4)GlcNAc(b1-3)Gal(b1-4)GlcNAc(b1-3)Gal(b1-4)GlcNAc(b1-2)Man(a1-6)]Man(b1-4)GlcNAc(b1-4)[Fuc(a1-6)]GlcNAc
# Summary of the method: as §1
# [19] = biological target: Gal(b1-4)GlcNAc(b1-3)Gal(b1-4)GlcNAc(b1-3)Gal(b1-4)GlcNAc(b1-3)Gal(b1-4)GlcNAc(b1-3)Gal(b1-4)GlcNAc(b1-2)[Gal(b1-4)GlcNAc(b1-3)Gal(b1-4)GlcNAc(b1-3)Gal(b1-4)GlcNAc(b1-3)Gal(b1-4)GlcNAc(b1-3)Gal(b1-4)GlcNAc(b1-6)]Man(a1-6)[Gal(b1-4)GlcNAc(b1-3)Gal(b1-4)GlcNAc(b1-3)Gal(b1-4)GlcNAc(b1-3)Gal(b1-4)GlcNAc(b1-3)Gal(b1-4)GlcNAc(b1-2)Man(a1-3)]Man(b1-4)GlcNAc(b1-4)[Fuc(a1-6)]GlcNAc
# Summary of the method: as §1
binder,measurement,setting,value
rCnSL-A (Clitocybe nebularis) (protein) VNPNLPGPNDVFVGFRGTNNIVGAIYEKDGIKDTPLNNGADAEMGPGSYITDGLFTARIFASGSAGNNPGTTATVCKIYASGVQWRGAPKGYIPVAYFGNGPTAEQRRQTYLRTLGLPGTAIRFGNLNTNPGQGPTAPRQMVVPPGPLRSLLKASCFPAADTRLPQTLHYFEKRVDWNIITAADSQTWGH,glycan array binding signal (z-score),Fuc(a1-2)Gal,-0.225
same,glycan array binding signal (z-score),[1],-0.137
same,glycan array binding signal (z-score),[2],-0.176
same,glycan array binding signal (z-score),[3],-0.339
same,glycan array binding signal (z-score),[4],-0.306
same,glycan array binding signal (z-score),[5],-0.002
same,glycan array binding signal (z-score),[6],-0.093
same,glycan array binding signal (z-score),[7],-0.255
same,glycan array binding signal (z-score),Gal(a1-4)Gal(b1-4)Glc,-0.211
same,glycan array binding signal (z-score),Gal(b1-3)Gal(b1-4)GlcNAc,-0.132
same,glycan array binding signal (z-score),[8],1.95
same,glycan array binding signal (z-score),[9],3.37
same,glycan array binding signal (z-score),[10],-0.203
same,glycan array binding signal (z-score),[11],2.67
same,glycan array binding signal (z-score),[12],3.11
same,glycan array binding signal (z-score),[13],5.46
same,glycan array binding signal (z-score),[14],8.55
same,glycan array binding signal (z-score),[15],2.68
same,glycan array binding signal (z-score),[16],10.3
same,glycan array binding signal (z-score),[17],2.36
same,glycan array binding signal (z-score),[18],5.05
same,glycan array binding signal (z-score),[19],13.6
